# Test results: the supplement of paper PMC8728848
# The full list was thinned out, with the strongest signals kept by preference.
# Legend:
# Assay in all cases: glycan array binding signal (z-score within array); higher = stronger binding
# Details in all cases: glycan notation: IUPAC condensed, linker removed; mutation: R343K
# [1] = biological target: Fuc(a1-2)Gal
# Procedure, shortened: (§1)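 Arrays were curated from the Consortium for Functional Glycomics database, 3228 in total, and kept only where the protein sequence was available. Binding is expressed as a within-array Z-score. This score was averaged across arrays of the same protein sequence at different concentrations or buffers and across linkers, and negative values can be read as non-binding.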
# [2] = biological target: Fuc(a1-2)Gal(b1-4)GlcNAc(b1-3)Gal(b1-4)GlcNAc(b1-3)Gal(b1-4)GlcNAc
# Procedure, shortened: as §1
# [3] = biological target: Fuc(a1-2)[GalNAc(b1-3)]Gal
# Procedure, shortened: as §1
# [4] = biological target: Fuc(a1-3)[Gal(b1-4)]GlcNAc(b1-2)Man(a1-6)[Gal(b1-4)GlcNAc(b1-2)Man(a1-3)]Man(b1-4)GlcNAc(b1-4)GlcNAc
# Procedure, shortened: as §1
# [5] = biological target: Fuc(a1-3)[Gal(b1-4)]GlcNAc(b1-4)Gal(b1-4)[Fuc(a1-3)]GlcNAc
# Procedure, shortened: as §1
# [6] = biological target: Gal(b1-3)GalNAc(b1-3)Gal(a1-4)Gal(b1-4)Glc
# Procedure, shortened: as §1
# [7] = biological target: Gal(b1-4)GalNAc(a1-3)[Fuc(a1-2)]Gal(b1-4)GlcNAc
# Procedure, shortened: as §1
# [8] = biological target: Gal(b1-4)GlcNAc(a1-6)Gal(b1-4)GlcNAc
# Procedure, shortened: as §1
# [9] = biological target: Gal(b1-4)GlcNAc(b1-6)GalNAc
# Procedure, shortened: as §1
# [10] = biological target: Gal3S(b1-3)GlcNAc
# Procedure, shortened: as §1
# [11] = biological target: Gal3S(b1-3)[Fuc(a1-4)]GlcNAc
# Procedure, shortened: as §1
# [12] = biological target: Glc(b1-4)Glc
# Procedure, shortened: as §1
# [13] = biological target: GlcA(b1-6)Gal
# Procedure, shortened: as §1
# [14] = biological target: GlcNAc(b1-2)Gal(b1-3)GalNAc
# Procedure, shortened: as §1
# [15] = biological target: Man(a1-2)Man(a1-3)[Man(a1-2)Man(a1-6)]Man
# Procedure, shortened: as §1
# [16] = biological target: Man(a1-2)Man(a1-3)[Man(a1-2)Man(a1-6)]Man(a1-6)[Man(a1-2)Man(a1-2)Man(a1-3)]Man
# Procedure, shortened: as §1
# [17] = biological target: Man(a1-2)Man(a1-3)[Man(a1-6)]Man(a1-6)[Man(a1-2)Man(a1-3)]Man(b1-4)GlcNAc(b1-4)GlcNAc
# Procedure, shortened: as §1
# [18] = biological target: Man(a1-3)[Man(a1-6)]Man(a1-6)[Man(a1-2)Man(a1-3)]Man(b1-4)GlcNAc(b1-4)GlcNAc
# Procedure, shortened: as §1
# [19] = biological target: Man(a1-3)[Man(a1-6)]Man(a1-6)[Man(a1-3)]Man
# Procedure, shortened: as §1
# [20] = biological target: Neu5Ac(a2-3)Gal(b1-3)GalNAc(b1-3)Gal(a1-4)Gal(b1-4)Glc
# Procedure, shortened: as §1
# [21] = biological target: Neu5Ac(a2-3)Gal(b1-3)GalNAc6S
# Procedure, shortened: as §1
# [22] = biological target: Neu5Ac(a2-3)Gal(b1-3)GlcNAc
# Procedure, shortened: as §1
# [23] = biological target: Neu5Ac(a2-3)Gal(b1-4)GlcNAc(b1-3)Gal(b1-4)GlcNAc(b1-3)Gal(b1-4)GlcNAc
# Procedure, shortened: as §1
# [24] = biological target: Neu5Ac(a2-6)GalNAc(b1-4)GlcNAc
# Procedure, shortened: as §1
# [25] = biological target: Neu5Ac9Ac(a2-6)Gal(b1-4)GlcNAc
# Procedure, shortened: as §1
# [26] = biological target: Neu5Gc(a2-6)Gal(b1-4)GlcNAc
# Procedure, shortened: as §1
binder,measurement,setting,value
Surfactant Protein D (Human); Neck + Carbohydrate Recognition Domain (NCRD) (Homo sapiens) (protein) MLLFLLSALVLLTQPLGYLEAEMKTYSHRTMPSACTLVMCSSVESGLPGRDRDGREGPRGEKGDPGLPGAAGQAGMPGQAGPVGPKGDNGSVGEPGPKGDTGPSGPPGPPGVPGPAGREGALGKQGNIGPQGKPGPKGEAGPKGEVGAPGMQGSAGARGLAGPKGERGVPGERGVPGNTGAAGSAGAMGPQGSPGARGPPGLKGDKGIPGDKGAKGESGLPDVASLRQQVEALQGQVQHLQAAFSQYKKVELFPNGQSVGEKIFKTAQFVKPFTEAQLLCTQAGGQLASPRSAAENAALQQLVVAKNEAAFLSMTDSKTEGKFTYPTGESLVYSNWAPGEPNDDGGSEDCVEIFTNGKWNDKACGEKRLVVCEF,glycan array binding signal (z-score),[1],-0.147
same,glycan array binding signal (z-score),[2],-0.143
same,glycan array binding signal (z-score),[3],-0.145
same,glycan array binding signal (z-score),[4],-0.147
same,glycan array binding signal (z-score),[5],-0.157
same,glycan array binding signal (z-score),[6],-0.147
same,glycan array binding signal (z-score),[7],-0.145
same,glycan array binding signal (z-score),[8],-0.153
same,glycan array binding signal (z-score),[9],-0.151
same,glycan array binding signal (z-score),[10],-0.155
same,glycan array binding signal (z-score),[11],-0.153
same,glycan array binding signal (z-score),[12],-0.153
same,glycan array binding signal (z-score),[13],-0.146
same,glycan array binding signal (z-score),[14],-0.159
same,glycan array binding signal (z-score),[15],5.42
same,glycan array binding signal (z-score),[16],10.9
same,glycan array binding signal (z-score),[17],5.1
same,glycan array binding signal (z-score),[18],7.96
same,glycan array binding signal (z-score),[19],5.92
same,glycan array binding signal (z-score),[20],-0.155
same,glycan array binding signal (z-score),[21],-0.156
same,glycan array binding signal (z-score),[22],-0.142
same,glycan array binding signal (z-score),[23],-0.143
same,glycan array binding signal (z-score),[24],-0.155
same,glycan array binding signal (z-score),[25],-0.15
same,glycan array binding signal (z-score),[26],-0.155
